Inconclusive results are not listed. A call without a number means that no potency is given here. Activity calls are given as the source filed them. The call rests on the fitted dose curve.
Assay: qHTS assay for small molecule agonists of the antioxidant response element (ARE) signaling pathway - cell viability counter screen (AID 743203); further: nearly all actives have a fitted effect of over 55% in size
Details: ARE-bla HepG2 viability, CellTiter-Glo luminescence, 16 h; series mostly up to 73.3 µM
From the text: National Center for Advancing Translational Sciences [NCATS]
NIH Chemical Genomics Center [NCGC]
U.S. Environmental Protection Agency [EPA]
National Institutes of Environmental Health Sciences [NIEHS]
National Toxicology Program [NTP]
U.S. Food and Drug Administration [FDA]
Oxidative stress has been implicated in the pathogenesis of a variety of diseases ranging from cancer to neurodegeneration. The antioxidant response element (ARE) signaling pathway plays an important role in the amelioration of oxidative stress. The CellSensor ARE-bla HepG2 cell line (Invitrogen) can be used for analyzing the Nrf2/antioxidant response signaling pathway. Nrf2 (NF-E2-related factor 2) and Nrf1 are transcription factors that bind to AREs and activate these genes. The CellSensor ARE-bla Hep G2 cell line contains a beta-lactamase reporter gene under control of the Antioxidant Response Element (ARE) stably integrated into HepG2 cells. The activation of the report gene under culture conditions can be detected by fluorescence intensity. This cell line has been used to screen the Tox21 10K compound library to identify agonists that induce oxidative stress. The cytotoxicity of the Tox21 compound library against the ARE-bla cell line was tested in parallel by measuring the cell viability using CellTiter-Glo assay (Promega, Madison, WI) in the same wells.
Tox21 Assay Protocol Summary:
ARE-bla HepG2 cells were dispensed at 2,000 cells/5 ul/well in 1536-well white wall/solid bottom plates using a Multidrop Combi (ThermoFisher Scientific, Waltham, MA) dispenser. After the assay plates were incubated at 37C/5% CO2 for 5 hrs, 23 nL of compounds dissolved in DMSO, positive controls or DMSO only was transferred to the assay plate by a pintool work station (Kalypsys, San Diego, CA). The plates were incubated at 37C/5% CO2 for 16 hrs, followed by addition of 4 ul/well of CellTiter-Glo reagent into the assay plates using a Flying Reagent Dispenser (Aurora Discovery, San Diego, CA). After 30 min incubation at room temperature, the luminescence intensity in the assay plates was measured using a ViewLux (PerkinElmer, Shelton, CT) plate reader.
Potency means the concentration at half of the fitted maximal effect.

| SMILES | Potency |
| --- | --- |
| CC1CN(c2ccccc2)NC1=O (stereo not given) | inactive |
| CN1CCN(C2=Nc3ccccc3Oc3ccc(Cl)cc32)CC1 | inactive |
| CC1(C)S[C@@H]2[C@H](NC(=O)C(C(=O)O)c3ccccc3)C(=O)N2[C@H]1C(=O)O (stereo not given in full) | inactive |
| Cc1cc(S(=O)(=O)O)c(N)cc1Cl | inactive |
| COC(=O)c1ccc2cc(C(=O)OC)ccc2c1 | inactive |
| Nc1ccc(Oc2ccc(N)c(N)c2)cc1 | inactive |
| CCOC(=O)COc1ccc2c(c1)CC(NCC(O)c1cccc(Cl)c1)CC2 (stereo not given) | 48.9 µM (active) |
| Cc1nc(N)nc(N)c1-c1ccc(Cl)c(Cl)c1 | 0.668 µM (active) |
| C=C(C)C(=O)OCCOP(=O)(O)O | inactive |
| CC(C)=CCCC(C)CCOC=O (stereo not given) | 54.5 µM (active) |
| C[C@]12C(=O)OC(=O)[C@H]1[C@H]1C=C[C@@H]2C1 | inactive |
| CC(C)=CCC[C@](C)(O)[C@@H]1CC=C(C)CC1 | inactive |
| CCOc1ccc2nc(N)sc2c1 | inactive |
| ClC(Cl)Cl | inactive |
| Cc1ccc(C(C)C)cc1O | inactive |
| C=CC(C)(O)CC/C=C(\C)CCC=C(C)C (stereo not given) | inactive |
| COC(=O)/C=C(/C)N | inactive |
| O=C1CCCCCCCCCCC(=O)OCCO1 | inactive |
| Nc1cccc(S(=O)(=O)O)c1 | inactive |
| Cc1c(-c2ccccc2)oc2c(C(=O)OCCN3CCCCC3)cccc2c1=O | inactive |

| SMILES | Potency |
| --- | --- |
| CCN(O)CC | inactive |
| COC(=O)C(C)O (stereo not given) | inactive |
| C=CCCCCCCCCO | inactive |
| NC1=NCC2c3ccccc3Cc3ccccc3N12 (stereo not given) | inactive |
| COc1ccc(Nc2ccc(OC)cc2)cc1 | inactive |
| CCN(CC)CC1CCCCN1CC(=O)N1c2ccccc2C(=O)Nc2cccnc21 (stereo not given) | inactive |
| CCN(CC)CCNC(=O)COc1ccc(Cl)cc1 | inactive |
| OCC(CBr)(CBr)CBr | inactive |
| CC(=O)OC1C2(C)CCC(C2)C1(C)C (stereo not given) | inactive |
| CCCCNC(=S)NCCCC | inactive |
| CCOc1ccc(NC(N)=O)cc1 | inactive |
| O=c1oc2c(O)c(O)cc3c(=O)oc4c(O)c(O)cc1c4c23 | inactive |
| CC(=O)O[C@H]1CC[C@@]2(C)C(=CC[C@@H]3[C@@H]2CC[C@]2(C)C(C(C)=O)=CC[C@@H]32)C1 | inactive |
| ICCc1ccccc1 | inactive |
| CCOC(=O)CS | inactive |
| CCOC(=O)[C@H](CCc1ccccc1)N[C@@H](C)C(=O)N1Cc2cc(OC)c(OC)cc2C[C@H]1C(=O)O | inactive |
| CCC(=O)O[C@]1(C(=O)SCF)[C@H](C)C[C@H]2[C@@H]3C[C@H](F)C4=CC(=O)C=C[C@]4(C)[C@@]3(F)[C@@H](O)C[C@@]21C | inactive |
| CC1=C(CC(=O)O)c2cc(F)ccc2/C1=C\c1ccc(S(C)(=O)=O)cc1 | inactive |
| CCc1cc(Cl)c(OC)c(C(=O)NC[C@@H]2CCCN2CC)c1O | inactive |
| Cc1onc(-c2ccccc2)c1C(=O)Cl | inactive |
